Results published in PMC7819943, “Rice protein-binding microarrays: a tool to detect cis-acting elements near promoter regions in rice”.
The full ranking holds about 39,000 sequences; the median of “fluorescence intensity (a.u.)” is about 4,300, and the highest 2% start at about 39,000. Only a selection was taken, and the highest values are over-represented in it overall.

molecular target: T1, OsSMF1 (Oryza sativa, UniProt Q6ZLB0 1-436); assay: protein-binding microarray (RPBM); PBS, 2% BSA, 51.3 ng/ul salmon testes DNA, 50 uM zinc acetate, 200 nM TF, 25 C, 1 h; high values mean tight binding; conditions: protein: recombinant; tags: N-terminal polyhistidine and DsRed monomer fusion (pET32a); chain copies: 2; label: CyDye5-dUTP incorporated in the synthesized complementary strand; 3' TTTTT single-stranded linker to array surface; dsDNA, one strand shown
T1 sequence: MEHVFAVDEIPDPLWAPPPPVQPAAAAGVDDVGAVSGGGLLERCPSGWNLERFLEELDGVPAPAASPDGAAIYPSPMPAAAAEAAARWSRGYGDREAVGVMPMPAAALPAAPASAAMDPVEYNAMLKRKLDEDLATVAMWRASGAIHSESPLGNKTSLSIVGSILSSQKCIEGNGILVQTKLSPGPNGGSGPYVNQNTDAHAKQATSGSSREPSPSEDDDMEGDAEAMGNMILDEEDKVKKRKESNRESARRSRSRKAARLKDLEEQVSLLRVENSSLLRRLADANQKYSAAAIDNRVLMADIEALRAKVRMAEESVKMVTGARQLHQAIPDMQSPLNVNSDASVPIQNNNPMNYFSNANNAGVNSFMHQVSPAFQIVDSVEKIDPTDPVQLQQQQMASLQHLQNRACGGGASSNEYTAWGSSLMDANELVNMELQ
Procedure, shortened: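 Polyhistidine-tagged DsRed fusions of transcription factors, joined at the N-terminus, were expressed in E. coli BL21-CodonPlus and isolated on Ni–NTA. They were incubated at 200 nM for 1 h at 25 °C on a custom Agilent array, double-stranded and BSA-blocked, in PBS with 2% BSA, salmon testes DNA and 50 µM zinc acetate. The binding signal is per-feature fluorescence intensity (arbitrary units) read on an Axon 4000B scanner after washing.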

For “CGGCGTGGCCGCTGCGTCACGGGCGACTGCGCCAGCGTGCCGGAGTCACCTAGTGCAG”, which binding signal is on record?
Its binding signal is 5890 fluorescence intensity (a.u.).

With “CGTAACGCGATCGAGAACCGACTCAGCCGAGACTCATCGTCGGAGTCACCTAGTGCAG” as the sequence, how does the binding signal read?
Its binding signal is 3710 fluorescence intensity (a.u.).

“TGCAGCCGCCGACGCGGCGCGCCGACGCGATCTGAAACCCCGGAGTCACCTAGTGCAG” was tested. Which binding signal did it give?
Its binding signal is 3940 fluorescence intensity (a.u.).

How did the binding signal turn out when “TGGCCCATCAGAGTCAGAGCCGCCGCCGACTCCAGATTCCCGGAGTCACCTAGTGCAG” was run?
The binding signal was 3220 fluorescence intensity (a.u.).

For “TGAATCCACAGCCACGCCACGCGGCCCATGCCTACGCCTCCGGAGTCACCTAGTGCAG”, which binding signal is on record?
Its binding signal is 4000 fluorescence intensity (a.u.).

For “CCACACACCATTGCCGCATCATCCACCACCGCCTCCTCAGCGGAGTCACCTAGTGCAG”, which binding signal is on record?
The binding signal was 5210 fluorescence intensity (a.u.).

“TTCGCTAACGCCGCGCGTCACGTAGACACGTACTACTAGCCGGAGTCACCTAGTGCAG” was tested. Which binding signal did it give?
The binding signal was 49600 fluorescence intensity (a.u.).

With “CATCTCCATTCTTTCATCCTCATCTCTAATGGAGAATTTCCGGAGTCACCTAGTGCAG” as the sequence, how does the binding signal read?
The binding signal was 3920 fluorescence intensity (a.u.).

“CTCCTGCCCACCAATCTTGCGGCGGAAAACAAGGCGTGATCGGAGTCACCTAGTGCAG” was tested. Which binding signal did it give?
Its binding signal is 4000 fluorescence intensity (a.u.).

With “CCCAACTGTTCTTTCCGTCACGTCACGCACAAGTCAAAATCGGAGTCACCTAGTGCAG” as the sequence, how does the binding signal read?
Its binding signal is 5230 fluorescence intensity (a.u.).

How did the binding signal turn out when “AATATTCTCTGTCTCGGTGTGGTGTCTCTCCTCTGACGGCCGGAGTCACCTAGTGCAG” was run?
The binding signal was 4810 fluorescence intensity (a.u.).

“AGTTGGCGTGGATGGCCACGATTCTGGACCCGGGGTTGCCCGGAGTCACCTAGTGCAG” was tested. Which binding signal did it give?
Its binding signal is 3600 fluorescence intensity (a.u.).

How did the binding signal turn out when “GAAAGGAAGAGGTGGAGGAAGTGAGACCCACTGACTTGTGCGGAGTCACCTAGTGCAG” was run?
Its binding signal is 24500 fluorescence intensity (a.u.).

For “TATAAATTAATATGTAGTATATCACTTCATAAGTTTAAATCGGAGTCACCTAGTGCAG”, which binding signal is on record?
The binding signal was 39300 fluorescence intensity (a.u.).

For “CGTTGGGCTCAAGGGGAGGGATATCTATCTAACAGTAACACGGAGTCACCTAGTGCAG”, which binding signal is on record?
The binding signal was 4110 fluorescence intensity (a.u.).

With “AATCTCACCCATCCACGTGTCCCCAGATCTCATCCCCATCCGGAGTCACCTAGTGCAG” as the sequence, how does the binding signal read?
The binding signal was 18700 fluorescence intensity (a.u.).

For “CTCTGGCGATGTGGCGTCTGGTCAAATTCATTGTCTCTACCGGAGTCACCTAGTGCAG”, which binding signal is on record?
The binding signal was 47900 fluorescence intensity (a.u.).

With “CACGCCGCCGCCCGTCGCGAGCTCCACGTCGAGCAGCAGCCGGAGTCACCTAGTGCAG” as the sequence, how does the binding signal read?
The binding signal was 4920 fluorescence intensity (a.u.).

“TCCGCCGCCTCGGTCGGCTCACGCGTCCATGTCCATCCCGCGGAGTCACCTAGTGCAG” was tested. Which binding signal did it give?
Its binding signal is 3600 fluorescence intensity (a.u.).

With “CCACGCGCTCTATAAGTAGACGGCTCTTCGGCGCGTGTCACGGAGTCACCTAGTGCAG” as the sequence, how does the binding signal read?
Its binding signal is 3400 fluorescence intensity (a.u.).

With “TCCATGCTGGTTTTAGTCCTACGTGACAATACAGTCAGCACGGAGTCACCTAGTGCAG” as the sequence, how does the binding signal read?
Its binding signal is 5640 fluorescence intensity (a.u.).

With “AAGTTATACTTAAAGTATTATAAATAATAAAGTAAGTCACCGGAGTCACCTAGTGCAG” as the sequence, how does the binding signal read?
The binding signal was 34100 fluorescence intensity (a.u.).

Which binding signal does the source give for “CTTGCCGTCGAAGCGAAGGAACCGCCACCCGACGTCAGCTCGGAGTCACCTAGTGCAG” here?
The binding signal was 5050 fluorescence intensity (a.u.).

How did the binding signal turn out when “ATCTTAAGCTCCTCATTTCATCTATGATTGGCTTGCTTTACGGAGTCACCTAGTGCAG” was run?
Its binding signal is 3180 fluorescence intensity (a.u.).

“ATGATGCTGGATTGCTGGATACTGCATCAACATCATTAAGCGGAGTCACCTAGTGCAG” was tested. Which binding signal did it give?
The binding signal was 44500 fluorescence intensity (a.u.).

For “CATGAGGAGGATGCTGACGTCTCGAGGTGAAGGCCGCAATCGGAGTCACCTAGTGCAG”, which binding signal is on record?
Its binding signal is 4970 fluorescence intensity (a.u.).

For “GTCGCCGCCGCTCCTCCACCCCACGTGCCCCTCGTGGTGGCGGAGTCACCTAGTGCAG”, which binding signal is on record?
The binding signal was 4350 fluorescence intensity (a.u.).

Which binding signal does the source give for “CAAACGGGACGAATTCCTAACCCTCGTCATCCGTCCCTTCCGGAGTCACCTAGTGCAG” here?
The binding signal was 4710 fluorescence intensity (a.u.).

For “GAAGCCATCCACGCGGCACCATCGGACGGCTCTCGCGCCCCGGAGTCACCTAGTGCAG”, which binding signal is on record?
Its binding signal is 5210 fluorescence intensity (a.u.).

How did the binding signal turn out when “GTCTGGATCAGAGCTGTCCACATTGGTTGTATTCCTCTTTCGGAGTCACCTAGTGCAG” was run?
The binding signal was 3620 fluorescence intensity (a.u.).

Which binding signal does the source give for “CTAGCTACTTCTATCCTCCACCTCCTAAATGATCGATTTGCGGAGTCACCTAGTGCAG” here?
Its binding signal is 3740 fluorescence intensity (a.u.).

Which binding signal does the source give for “TTTTCATAAATGCTCCTTTGAAACAAATGATTTTACCCTACGGAGTCACCTAGTGCAG” here?
Its binding signal is 43000 fluorescence intensity (a.u.).

How did the binding signal turn out when “TTAATCACTTCTCAAACTTTTAATGCAATGACTTGTGAACCGGAGTCACCTAGTGCAG” was run?
Its binding signal is 3420 fluorescence intensity (a.u.).

“AACAAATATCGTTCCTCGGTGTCGTCATCGTGTTTGGATCCGGAGTCACCTAGTGCAG” was tested. Which binding signal did it give?
The binding signal was 6670 fluorescence intensity (a.u.).

For “GTCGTGCTAGCTCGATCCATTTCCTACGTGTGCACCAAACCGGAGTCACCTAGTGCAG”, which binding signal is on record?
The binding signal was 5810 fluorescence intensity (a.u.).

With “AACCCGGCGTTGGTGAGCTGTTCCATTGTGTCTATAGGCACGGAGTCACCTAGTGCAG” as the sequence, how does the binding signal read?
The binding signal was 3210 fluorescence intensity (a.u.).

How did the binding signal turn out when “TTAAATGCACCCCTACTCAACCCCTCAATCGACGTGTTGGCGGAGTCACCTAGTGCAG” was run?
The binding signal was 4180 fluorescence intensity (a.u.).

“ATCTGTCTTTGTTTGAAATCAGATTGGTTCAAAACAAGCGCGGAGTCACCTAGTGCAG” was tested. Which binding signal did it give?
The binding signal was 21900 fluorescence intensity (a.u.).

With “CATGTTTGTGAAGTGACGTATTACATATTGATCTATTTGACGGAGTCACCTAGTGCAG” as the sequence, how does the binding signal read?
Its binding signal is 8700 fluorescence intensity (a.u.).

Which binding signal does the source give for “AACTTTTAATGATGTTCAACATGGGAAAATATGTGGTGGACGGAGTCACCTAGTGCAG” here?
The binding signal was 8320 fluorescence intensity (a.u.).

“AGCTTCAGGAGTTCTTGTCACGTCTCGAGGAAGAGAGGCTCGGAGTCACCTAGTGCAG” was tested. Which binding signal did it give?
The binding signal was 3740 fluorescence intensity (a.u.).

For “TTGATAATTACTCTTACGTCCCTCACCCTATGCTCCTGTGCGGAGTCACCTAGTGCAG”, which binding signal is on record?
The binding signal was 3440 fluorescence intensity (a.u.).
